Laboratory results published in PubChem BioAssay (EPA / NIEHS).
Records with an inconclusive call do not appear. Activity calls are given as the source filed them. The calls were made as follows, unless noted: active = hit-call score of the fitted dose curve at least 0.9, where 1 is the maximum; inconclusive = response in the unintended direction; inactive = score below 0.9.

Experiments:
[1] = ATG_TCF_b_cat_CIS: Attagene CIS-FACTORIAL HepG2 Assay for human T-Cell-Factor with beta-catenin (TCF/b-cat) (AID 2282965; active = hit-call score of the fitted dose curve at least 0.9, where 1 is the maximum; inactive = score below 0.9); settings: HepG2 TCF/beta-catenin cis-reporter transcription, actives raise or lower the signal
In short: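 HepG2 cells transiently transfected with cis-promoter-driven multiplexed reporter units; reporter mRNA measured 24 h after dosing by RT-PCR, FAM labelling, HpaI digestion and capillary electrophoresis. Bidirectional fitting relative to DMSO baseline.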

[2] = ATG_TGFb_CIS: Attagene CIS-FACTORIAL HepG2 Assay for human Transforming Growth Factor (TGF) (AID 2282967; active = hit-call score of the fitted dose curve at least 0.9, where 1 is the maximum; inactive = score below 0.9); settings: HepG2 Attagene CIS TGFb reporter, mRNA transcription; actives raise or lower the signal
In short: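 Endogenous TGFB1-linked transcription factor activity read as reporter mRNA via RT-PCR and capillary electrophoresis, 24 h after dosing transiently transfected HepG2 cells. Gain or loss of signal fitted relative to DMSO.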

[3] = ATG_VDRE_CIS: Attagene CIS-FACTORIAL HepG2 Assay for human Vitamin D Receptor Element (VDRE) (AID 2282968; active = hit-call score of the fitted dose curve at least 0.9, where 1 is the maximum; inactive = score below 0.9); settings: HepG2 VDRE cis-reporter transcription, actives raise or lower the signal
In short: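 Transient MRTU transfection of HepG2, 24 h compound exposure. Readout: reporter transcripts via RT-PCR and capillary electrophoresis, fluorescence. Bidirectional fit vs DMSO.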

[4] = target: Estrogen receptor (Homo sapiens) (UniProt P03372); experiment: ATG_ERa_TRANS: Attagene TRANS-FACTORIAL HepG2 Assay for human Estrogen Receptor alpha (ERa) (AID 2282970); settings: HepG2 Attagene TRANS ERa GAL4 reporter, mRNA
Estrogen receptor (Homo sapiens), sequence (P03372 whole entry, looked up, the tested form may be a part): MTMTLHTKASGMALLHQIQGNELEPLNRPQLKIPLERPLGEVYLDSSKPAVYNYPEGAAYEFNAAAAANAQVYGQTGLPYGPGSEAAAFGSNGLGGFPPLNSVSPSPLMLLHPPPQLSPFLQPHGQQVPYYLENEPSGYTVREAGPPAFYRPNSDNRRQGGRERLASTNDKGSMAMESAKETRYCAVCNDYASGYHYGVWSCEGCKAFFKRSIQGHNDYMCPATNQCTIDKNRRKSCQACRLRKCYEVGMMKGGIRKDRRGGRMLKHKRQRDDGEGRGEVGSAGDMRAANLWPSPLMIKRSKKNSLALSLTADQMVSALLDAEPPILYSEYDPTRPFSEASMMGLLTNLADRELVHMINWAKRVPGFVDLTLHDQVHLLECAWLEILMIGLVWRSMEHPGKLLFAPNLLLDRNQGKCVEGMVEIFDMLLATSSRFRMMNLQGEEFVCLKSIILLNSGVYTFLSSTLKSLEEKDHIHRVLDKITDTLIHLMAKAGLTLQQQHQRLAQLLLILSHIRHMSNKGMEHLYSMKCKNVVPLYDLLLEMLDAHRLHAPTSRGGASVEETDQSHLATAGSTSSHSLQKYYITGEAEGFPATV
In short: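 Transfected HepG2 cells carrying GAL4-UAS-driven reporter units were dosed for 24 hours. Total RNA was reverse-transcribed, reporter sequences PCR-amplified, FAM-labelled, HpaI-digested and resolved by capillary electrophoresis. Increases over DMSO control defined activity.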

[5] = target: X-box-binding protein 1 (Homo sapiens) (UniProt P17861); experiment: ATG_Xbp1_CIS: Attagene CIS-FACTORIAL HepG2 Assay for human X-box Binding Protein 1 (XBP1) (AID 2282972; active = hit-call score of the fitted dose curve at least 0.9, where 1 is the maximum; inactive = score below 0.9); settings: HepG2 XBP1 cis-element reporter, Attagene multiplex; actives raise or lower the signal
X-box-binding protein 1 (Homo sapiens), sequence (P17861 whole entry, looked up): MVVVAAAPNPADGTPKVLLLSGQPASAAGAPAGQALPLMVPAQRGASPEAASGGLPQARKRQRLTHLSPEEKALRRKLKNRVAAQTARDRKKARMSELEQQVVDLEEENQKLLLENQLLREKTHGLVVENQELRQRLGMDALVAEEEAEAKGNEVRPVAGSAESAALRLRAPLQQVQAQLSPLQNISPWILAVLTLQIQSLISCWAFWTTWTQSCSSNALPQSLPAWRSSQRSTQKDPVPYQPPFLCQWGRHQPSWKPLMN
In short: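 Reporter transcripts were quantified by RT-PCR with fluorescent primer extension and capillary electrophoresis after 24 h chemical exposure. Cells: transiently transfected HepG2 carrying cis-regulated reporter constructs; data fitted bidirectionally relative to DMSO.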

[6] = ATG_M_19_TRANS: Attagene TRANS-FACTORIAL HepG2 Assay for M19 Transcription Factor (Internal Marker) (AID 2282974); settings: HepG2 Attagene TRANS-FACTORIAL M19 internal marker reporter
In short: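 Measured here: internal-marker reporter transcript from HepG2 cells transfected with MRTUs, harvested at 24 h. cDNA PCR products were 6-FAM labelled by primer extension, cut with HpaI for 2 h at 37 C, and resolved by CE.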

[7] = target: Estrogen-related receptor gamma (Homo sapiens) (UniProt P62508); experiment: ATG_ERRg_TRANS: Attagene TRANS-FACTORIAL HepG2 Assay for human Estrogen-Related Receptor gamma (ERRg) (AID 2282977); settings: HepG2 Attagene TRANS reporter, ERRg transactivation;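 also: hits increase reporter signal over DMSO so potencies reflect activators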
Estrogen-related receptor gamma (Homo sapiens), sequence (P62508 whole entry, looked up, the tested form may be a part): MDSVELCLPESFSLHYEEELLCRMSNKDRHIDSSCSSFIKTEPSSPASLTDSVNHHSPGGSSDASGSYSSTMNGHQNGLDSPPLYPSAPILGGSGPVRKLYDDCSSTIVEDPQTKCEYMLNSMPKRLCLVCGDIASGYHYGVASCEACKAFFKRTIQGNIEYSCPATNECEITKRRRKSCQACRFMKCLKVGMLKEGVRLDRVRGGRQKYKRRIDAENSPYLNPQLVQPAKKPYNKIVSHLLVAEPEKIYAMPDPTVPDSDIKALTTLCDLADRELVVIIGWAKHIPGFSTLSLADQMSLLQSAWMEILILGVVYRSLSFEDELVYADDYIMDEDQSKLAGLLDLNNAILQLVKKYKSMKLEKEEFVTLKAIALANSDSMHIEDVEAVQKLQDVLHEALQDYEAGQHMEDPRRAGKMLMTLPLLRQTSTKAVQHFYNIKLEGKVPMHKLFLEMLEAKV
In short: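 Exogenous NR-Gal4 chimera activity was assessed in HepG2 cells bearing transfected GAL4-UAS reporters. After 24 h dosing, total RNA underwent RT-PCR, fluorescent primer extension and HpaI digestion before capillary electrophoresis, with gain of signal scored against DMSO.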

[8] = target: Oxysterols receptor LXR-alpha (Homo sapiens) (UniProt Q13133); experiment: ATG_LXRa_TRANS: Attagene TRANS-FACTORIAL HepG2 Assay for human Liver X Receptor alpha (LXRa) (AID 2282980); settings: HepG2 Attagene TRANS reporter, LXRa transactivation
Oxysterols receptor LXR-alpha (Homo sapiens), sequence (Q13133 whole entry, looked up): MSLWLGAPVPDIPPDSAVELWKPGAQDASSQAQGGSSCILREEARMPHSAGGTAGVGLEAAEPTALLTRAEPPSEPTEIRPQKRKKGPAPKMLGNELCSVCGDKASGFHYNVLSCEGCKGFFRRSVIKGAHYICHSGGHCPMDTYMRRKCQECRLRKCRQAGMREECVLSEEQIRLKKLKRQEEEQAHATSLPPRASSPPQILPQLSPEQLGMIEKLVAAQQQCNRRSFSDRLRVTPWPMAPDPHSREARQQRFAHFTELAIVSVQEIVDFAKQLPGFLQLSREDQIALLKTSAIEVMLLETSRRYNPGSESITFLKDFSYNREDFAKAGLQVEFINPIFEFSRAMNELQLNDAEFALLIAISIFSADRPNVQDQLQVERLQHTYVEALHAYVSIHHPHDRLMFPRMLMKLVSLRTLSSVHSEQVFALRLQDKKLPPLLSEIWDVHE
In short: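 Transient HepG2 transfectants, 24 h dosing, RT-PCR/CE mRNA reporter quantitation; gain-of-signal vs DMSO.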

[9] = target: Hepatocyte nuclear factor 4-alpha (Homo sapiens) (UniProt P41235); experiment: ATG_HNF4a_TRANS: Attagene TRANS-FACTORIAL HepG2 Assay for human Hepatocyte Nuclear Factor 4 alpha (HNF4a) (AID 2282982); settings: HepG2 HNF4a transactivation reporter, mRNA readout
Hepatocyte nuclear factor 4-alpha (Homo sapiens), sequence (P41235 whole entry, looked up): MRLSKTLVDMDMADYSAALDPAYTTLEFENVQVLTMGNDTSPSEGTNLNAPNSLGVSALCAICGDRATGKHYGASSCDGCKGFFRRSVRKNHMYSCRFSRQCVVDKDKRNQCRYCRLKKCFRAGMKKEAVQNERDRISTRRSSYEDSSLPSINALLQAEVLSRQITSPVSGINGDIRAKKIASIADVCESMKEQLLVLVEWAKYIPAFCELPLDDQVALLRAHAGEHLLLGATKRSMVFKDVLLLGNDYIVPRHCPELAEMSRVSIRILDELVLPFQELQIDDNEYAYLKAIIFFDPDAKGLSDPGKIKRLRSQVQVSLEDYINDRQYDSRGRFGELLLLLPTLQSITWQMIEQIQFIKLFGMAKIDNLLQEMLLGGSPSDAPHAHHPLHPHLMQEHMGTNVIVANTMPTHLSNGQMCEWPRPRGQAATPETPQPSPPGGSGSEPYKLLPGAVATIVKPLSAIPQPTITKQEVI
In short: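 Transient MRTU transfection of HepG2, 24 h dosing. Readout: reporter mRNA via RT-PCR + capillary electrophoresis, fluorescence; activity fit upward relative to DMSO control.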

[10] = ATG_M_32_TRANS: Attagene TRANS-FACTORIAL HepG2 Assay for M32 Transcription Factor (Internal Marker) (AID 2282984); settings: HepG2 Attagene TRANS M32 internal marker reporter;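 also: transcript level of a background control reporter unit measured by RT-PCR and capillary electrophoresis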
In short: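 Read-out: fluorescent reporter cDNA fragments resolved by capillary electrophoresis after RT-PCR of total RNA. Transfected HepG2 cells were exposed to chemical for 24 h. Activity scored in the positive direction relative to DMSO.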

[11] = target: Transcriptional activator Myb (Homo sapiens) (UniProt P10242); experiment: ATG_Myb_CIS: Attagene CIS-FACTORIAL HepG2 Assay for human Myeloblastosis (Myb) Proto-Oncogene Transcription Factor (AID 2282986; active = hit-call score of the fitted dose curve at least 0.9, where 1 is the maximum; inactive = score below 0.9); settings: HepG2 Attagene CIS-FACTORIAL Myb reporter transcription; actives raise or lower the signal
Transcriptional activator Myb (Homo sapiens), sequence (P10242 whole entry, looked up): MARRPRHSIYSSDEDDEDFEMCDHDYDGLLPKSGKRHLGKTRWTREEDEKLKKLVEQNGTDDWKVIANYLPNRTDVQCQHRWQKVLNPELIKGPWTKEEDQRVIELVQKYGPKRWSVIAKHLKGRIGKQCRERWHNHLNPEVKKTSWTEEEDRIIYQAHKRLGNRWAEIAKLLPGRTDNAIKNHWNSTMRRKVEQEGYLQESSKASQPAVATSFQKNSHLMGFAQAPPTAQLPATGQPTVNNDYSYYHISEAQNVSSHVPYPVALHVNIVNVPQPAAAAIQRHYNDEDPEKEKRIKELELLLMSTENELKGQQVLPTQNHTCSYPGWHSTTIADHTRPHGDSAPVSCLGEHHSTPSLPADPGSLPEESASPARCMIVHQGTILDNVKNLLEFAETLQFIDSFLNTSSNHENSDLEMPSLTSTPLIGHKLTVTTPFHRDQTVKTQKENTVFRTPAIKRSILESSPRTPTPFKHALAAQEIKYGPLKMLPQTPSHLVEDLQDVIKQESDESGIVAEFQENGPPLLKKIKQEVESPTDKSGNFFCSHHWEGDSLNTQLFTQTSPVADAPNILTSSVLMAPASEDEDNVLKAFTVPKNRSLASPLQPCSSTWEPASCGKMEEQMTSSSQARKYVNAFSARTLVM
In short: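 Fluorescence signals from capillary electrophoresis of RT-PCR-amplified reporter cDNA give the read-out. Cells: HepG2 transfected with multiple cis-regulated reporter units. Exposure lasts 24 hours; DMSO defines baseline for gain or loss of signal.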

[12] = target: Steroid hormone receptor ERR1 (Homo sapiens) (UniProt P11474); experiment: ATG_ERRa_TRANS: Attagene TRANS-FACTORIAL HepG2 Assay for human Estrogen-Related Receptor alpha (ERRa) (AID 2282971); settings: HepG2 Attagene TRANS reporter, ERRa transactivation
Steroid hormone receptor ERR1 (Homo sapiens), sequence (P11474 whole entry, looked up, the tested form may be a part): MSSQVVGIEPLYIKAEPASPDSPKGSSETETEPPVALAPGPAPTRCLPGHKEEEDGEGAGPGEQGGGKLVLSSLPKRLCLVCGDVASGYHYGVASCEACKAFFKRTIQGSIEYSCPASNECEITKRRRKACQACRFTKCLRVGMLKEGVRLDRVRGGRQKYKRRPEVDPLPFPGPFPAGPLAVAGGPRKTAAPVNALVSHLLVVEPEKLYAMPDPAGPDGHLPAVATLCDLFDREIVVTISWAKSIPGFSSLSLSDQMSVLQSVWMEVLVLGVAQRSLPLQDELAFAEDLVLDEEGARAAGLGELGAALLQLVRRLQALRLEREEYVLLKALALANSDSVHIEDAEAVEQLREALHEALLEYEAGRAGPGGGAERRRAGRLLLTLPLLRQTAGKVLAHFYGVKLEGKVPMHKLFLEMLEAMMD
In short: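 HepG2 cells were transiently transfected with multiple GAL4-UAS reporter units, then dosed with compound for 24 h. Total RNA was reverse-transcribed, reporter cDNA PCR-amplified and fluorescently labelled, and fragments resolved by capillary electrophoresis; induction was compared with DMSO.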

[13] = ATG_GAL4_TRANS: Attagene TRANS-FACTORIAL HepG2 Assay for GAL4 (Internal Marker) (AID 2282976); settings: HepG2 Attagene TRANS GAL4 internal marker reporter
In short: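 Fluorescence from capillary electrophoresis of labelled RT-PCR products quantifies reporter mRNA induction after 24 h dosing of HepG2 cells carrying transfected GAL4-UAS reporter transcription units. Vehicle DMSO serves as baseline.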

[14] = target: Oxysterols receptor LXR-beta (Homo sapiens) (UniProt P55055); experiment: ATG_LXRb_TRANS: Attagene TRANS-FACTORIAL HepG2 Assay for human Liver X Receptor beta (LXRb) (AID 2282981); settings: HepG2 Attagene TRANS GAL4-LXRb reporter, mRNA
Oxysterols receptor LXR-beta (Homo sapiens), sequence (P55055 whole entry, looked up, the tested form may be a part): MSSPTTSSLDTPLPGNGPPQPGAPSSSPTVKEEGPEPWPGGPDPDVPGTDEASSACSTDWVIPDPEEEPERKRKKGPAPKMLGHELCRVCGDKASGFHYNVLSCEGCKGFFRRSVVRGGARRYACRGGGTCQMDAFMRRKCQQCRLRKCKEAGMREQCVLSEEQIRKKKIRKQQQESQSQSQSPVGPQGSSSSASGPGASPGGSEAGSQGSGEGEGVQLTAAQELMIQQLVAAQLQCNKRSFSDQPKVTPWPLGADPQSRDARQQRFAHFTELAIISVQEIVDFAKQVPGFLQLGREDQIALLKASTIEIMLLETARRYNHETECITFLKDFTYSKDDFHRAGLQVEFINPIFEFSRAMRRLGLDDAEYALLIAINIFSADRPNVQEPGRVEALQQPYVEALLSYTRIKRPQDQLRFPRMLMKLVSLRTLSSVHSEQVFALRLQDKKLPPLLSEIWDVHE
In short: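 Readout: fluorescent reporter mRNA fragments resolved by capillary electrophoresis after RT-PCR. System: transiently transfected human HepG2, exogenous LXRb-Gal4 chimera driving GAL4-UAS reporter, 24 h dosing. Activity fitted upward against DMSO baseline.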

[15] = ATG_M_06_TRANS: Attagene TRANS-FACTORIAL HepG2 Assay for M06 Transcription Factor (Internal Marker) (AID 2282983); settings: HepG2 Attagene TRANS M06 internal marker reporter
In short: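 Human liver HepG2 cells bearing transiently transfected chimeric NR-GAL4 reporter units were treated with chemicals for 24 h. Total RNA was reverse-transcribed, reporter sequences amplified and labelled, then quantified by capillary electrophoresis. Activity was fitted upward relative to DMSO.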

[16] = target: Nuclear receptor subfamily 4 group A member 2 (Homo sapiens) (UniProt P43354); experiment: ATG_NURR1_TRANS: Attagene TRANS-FACTORIAL HepG2 Assay for human Nuclear Receptor Related Protein 1 (NURR1) (AID 2282985); settings: HepG2 Attagene TRANS reporter, mRNA readout
Nuclear receptor subfamily 4 group A member 2 (Homo sapiens), sequence (P43354 whole entry, looked up, the tested form may be a part): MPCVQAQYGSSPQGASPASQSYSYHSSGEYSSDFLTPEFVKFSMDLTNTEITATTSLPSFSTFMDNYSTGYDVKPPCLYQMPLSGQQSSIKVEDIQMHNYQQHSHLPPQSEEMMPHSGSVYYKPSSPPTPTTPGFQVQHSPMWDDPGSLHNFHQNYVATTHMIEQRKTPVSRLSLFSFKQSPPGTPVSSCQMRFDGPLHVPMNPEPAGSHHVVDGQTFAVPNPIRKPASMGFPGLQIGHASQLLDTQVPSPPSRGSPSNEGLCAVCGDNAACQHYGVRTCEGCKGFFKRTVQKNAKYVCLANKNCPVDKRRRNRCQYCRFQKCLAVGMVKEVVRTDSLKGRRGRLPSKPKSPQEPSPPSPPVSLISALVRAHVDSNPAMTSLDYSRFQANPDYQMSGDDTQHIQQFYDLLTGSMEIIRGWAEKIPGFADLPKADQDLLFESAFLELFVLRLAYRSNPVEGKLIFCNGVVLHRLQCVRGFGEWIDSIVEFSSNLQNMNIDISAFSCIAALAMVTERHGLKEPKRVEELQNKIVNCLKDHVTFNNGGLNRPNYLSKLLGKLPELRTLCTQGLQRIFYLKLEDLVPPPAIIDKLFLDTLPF
In short: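 Read-out: reporter mRNA induction by RT-PCR plus capillary electrophoresis with fluorescence detection, after 24 h dosing of transfected HepG2 cells. Exogenous NR-Gal4 chimera activity drives GAL4-UAS reporter; activity fitted upward versus DMSO.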

[17] = target: Bile acid receptor (Homo sapiens) (UniProt Q96RI1); experiment: ATG_FXR_TRANS: Attagene TRANS-FACTORIAL HepG2 Assay for Farnesoid X Receptor (FXR) (AID 2282979); settings: HepG2 Attagene TRANS FXR-GAL4 reporter transcription;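 also: hits raise reporter mRNA above DMSO so AC50 marks FXR activation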
In short: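 Chimeric FXR-GAL4 activity in transiently transfected human HepG2 liver cells is scored as induction of reporter mRNA after 24 h of dosing. Detection uses RT-PCR with fluorescent labelling and capillary electrophoresis, with DMSO serving as baseline.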

[18] = target: Nuclear receptor subfamily 1 group I member 3 (Homo sapiens) (UniProt Q14994); experiment: ATG_CAR_TRANS: Attagene TRANS-FACTORIAL HepG2 Assay for human Constitutive Androstane Receptor (CAR) (AID 2282969); settings: HepG2 Attagene TRANS-FACTORIAL CAR reporter;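 also: activators raise reporter mRNA above DMSO so AC50 marks induction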
Nuclear receptor subfamily 1 group I member 3 (Homo sapiens), sequence (Q14994 whole entry, looked up, the tested form may be a part): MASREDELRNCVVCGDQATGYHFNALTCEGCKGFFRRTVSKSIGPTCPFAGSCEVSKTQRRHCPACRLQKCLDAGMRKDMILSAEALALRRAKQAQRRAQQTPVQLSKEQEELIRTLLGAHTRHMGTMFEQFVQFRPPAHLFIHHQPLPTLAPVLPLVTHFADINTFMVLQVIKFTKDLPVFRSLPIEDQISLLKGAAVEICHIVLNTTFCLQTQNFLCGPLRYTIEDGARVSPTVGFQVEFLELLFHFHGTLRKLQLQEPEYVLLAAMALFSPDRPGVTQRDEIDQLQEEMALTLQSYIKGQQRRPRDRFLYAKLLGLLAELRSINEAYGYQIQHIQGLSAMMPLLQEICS
In short: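 Transiently transfected HepG2, multiplex TRANS reporters (CAR-Gal4 chimera driving GAL4-UAS reporter). 24 h dosing. Readout: reporter transcript by RT-PCR + capillary electrophoresis, fluorescence intensity; positive direction vs DMSO.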

[19] = target: Glucocorticoid receptor (Homo sapiens) (UniProt P04150); experiment: ATG_GR_TRANS: Attagene TRANS-FACTORIAL HepG2 Assay for human Glucocorticoid Receptor (GR) (AID 2282978); settings: HepG2 Attagene TRANS GR reporter, mRNA transcription;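 also: activators score as hits since higher reporter transcript over DMSO is fitted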
In short: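 Measurement of GAL4-UAS-driven reporter mRNA in human HepG2 liver cells 24 h post-dosing, using RT-PCR with fluorescent labelling and capillary electrophoresis; the transfected constructs report exogenous NR-GAL4 chimera activity, fitted upward against DMSO.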

Cn1cccc1
outcome [1]: inactive | outcome [2]: inactive | outcome [3]: inactive | outcome [4]: inactive | outcome [5]: inactive | outcome [6]: inactive | outcome [7]: inactive | outcome [8]: inactive | outcome [9]: inactive | outcome [10]: inactive | outcome [11]: inactive

CC(C)CCOCc1ccccc1
outcome [1]: inactive | outcome [2]: inactive | outcome [3]: inactive | outcome [4]: inactive | outcome [12]: inactive | outcome [5]: inactive | outcome [13]: inactive | outcome [8]: inactive | outcome [14]: inactive | outcome [15]: inactive | outcome [16]: inactive | outcome [11]: inactive

CC(C)(CO)C(O)C(=O)NCCCO (stereo not drawn)
outcome [1]: inactive | outcome [2]: inactive | outcome [5]: inactive | outcome [7]: inactive | outcome [17]: inactive | outcome [8]: inactive | outcome [9]: inactive | outcome [15]: inactive | outcome [16]: inactive | outcome [11]: inactive

C=CC(=O)NCOCCCC
outcome [1]: inactive | outcome [2]: inactive | AC50 [3]: 49.8 µM (active) | outcome [5]: inactive | outcome [15]: inactive | outcome [10]: inactive | outcome [16]: inactive | outcome [11]: inactive

C=C(C)OC(C)=O
outcome [1]: inactive | outcome [2]: inactive | outcome [18]: inactive | outcome [4]: inactive | outcome [12]: inactive | outcome [5]: inactive | outcome [6]: inactive | outcome [13]: inactive | outcome [7]: inactive | outcome [8]: inactive | outcome [14]: inactive | outcome [9]: inactive | outcome [15]: inactive | outcome [10]: inactive | outcome [16]: inactive | outcome [11]: inactive

O=S(=O)(O)c1ccc(N=Nc2c(O)ccc3ccccc23)cc1
outcome [1]: inactive | outcome [2]: inactive | outcome [3]: inactive | outcome [18]: inactive | outcome [4]: inactive | outcome [5]: inactive | outcome [6]: inactive | outcome [8]: inactive | outcome [14]: inactive | outcome [9]: inactive | outcome [16]: inactive | outcome [11]: inactive

N#CC1(N)CCCCC1
outcome [1]: inactive | outcome [2]: inactive | outcome [5]: inactive | outcome [6]: inactive | outcome [8]: inactive | outcome [14]: inactive | outcome [9]: inactive | outcome [16]: inactive

Cc1cc(C)n(CO)n1
outcome [1]: inactive | outcome [2]: inactive | outcome [3]: inactive | outcome [4]: inactive | outcome [5]: inactive | outcome [13]: inactive | outcome [17]: inactive | outcome [8]: inactive | outcome [14]: inactive | outcome [15]: inactive | outcome [10]: inactive | outcome [11]: inactive

COc1ccc(C(=O)c2ccccc2)c(O)c1
outcome [1]: inactive | AC50 [4]: 6.43 µM (active) | outcome [5]: inactive | outcome [13]: inactive | outcome [19]: inactive | outcome [17]: inactive | outcome [14]: inactive | outcome [16]: inactive | outcome [11]: inactive

CCCCCCCCCCCCCCCCCCOS(=O)(=O)O
AC50 [1]: 17.3 µM (active) | AC50 [3]: 51.7 µM (active) | outcome [4]: inactive | outcome [12]: inactive | AC50 [5]: 33.4 µM (active) | outcome [6]: inactive | outcome [8]: inactive | outcome [14]: inactive | outcome [9]: inactive | outcome [10]: inactive | AC50 [16]: 179 µM (active) | outcome [11]: inactive

Cc1c(Cl)cccc1Cl
outcome [1]: inactive | outcome [3]: inactive | outcome [18]: inactive | outcome [4]: inactive | outcome [5]: inactive | outcome [6]: inactive | outcome [13]: inactive | outcome [19]: inactive | outcome [11]: inactive
